Measured values reported in PubChem BioAssay AID1566 (Sanford-Burnham Center for Chemical Genomics, 2009).
Out of some 290,000 compounds screened, about 1,800 (0.62%) were called active. The list comes from a sample in which actives are over-represented; it also holds similar structures and randomly drawn compounds. Values without a mark were called inactive. Cut-off read from the data, not from the text of the source: active = inhibition above about 50%; inactive = the rest.

Assay: inhibition of NOD2-driven NF-kB reporter – cell-based, luminescence, uHTS, HEK293 (AID 1566)
Settings: HEK293 NOD2/NF-kB luciferase reporter, at 4 µM, hits give high values

Going from `O=C(CCNS(=O)(=O)c1ccc(Br)cc1)NCCc1ccc(Cl)cc1` to `Cc1ccc(CNC(=O)c2ccc(NC(=O)C3=CSCCO3)cc2)cc1`, the inhibition rises from -1.7% to 8.2%.

First: CNC(=O)N(O)C1N(/N=C/c2cc(Br)ccc2O)C(=S)SC1(C)C (stereo not given)
Second: CNC(=O)C(=O)NCC1OCCN1S(=O)(=O)c1ccc(OC)c(OC)c1 (stereo not given)
The inhibition of the first is higher: 13.6% for the first, -11.3% for the second.

Going from `Cc1ccc(S(=O)(=O)Cc2ccc(C(=O)N3CCN(c4cccc(C)c4C)CC3)o2)cc1` to `Cc1ccccc1S(=O)(=O)Cc1ccc(C(=O)N2CCN(c3ccccc3F)CC2)o1`, the inhibition falls from 13.8% to 10.3%.

First: Cc1onc(-c2ccccc2Cl)c1C(=O)N1CCCCC1C(=O)O (stereo not given)
Second: CC(NC(=O)C1CCCO1)c1ccccc1 (stereo not given)
The inhibition of the first is higher: 8% for the first, 3.6% for the second.

Compared with `CCOC(=O)c1c(C)[nH]c(C)c1C(=O)CSc1nc2ccccc2c(=O)n1-c1ccc(F)cc1`, `CCOC(=O)c1c(C)[nH]c(C)c1C(=O)CSc1nc2ccccc2c(=O)n1-c1ccc(C)cc1` is lower in inhibition: -3.4% for the first, -12.1% for the second.

Going from `CCC(CC)N1CCN(S(=O)(=O)c2ccc(OC)cc2)CC1` to `CC(C(=O)Nc1cc([N+](=O)[O-])ccc1Cl)N1CCN(c2ccc(O)cc2)CC1` (stereo not given), the inhibition rises from -0.3% to 1.4%.

Compared with `Cc1ccc(S(=O)(=O)Nc2ccc3nc(C)sc3c2)cc1`, `Cc1nc2ccc(NS(=O)(=O)c3ccc(F)cc3)cc2s1` is lower in inhibition: 29.3% for the first, 12.4% for the second.

Compared with `O=C(NC1CCCc2ccccc21)c1ccc([N+](=O)[O-])cc1` (stereo not given), `O=C1CCN(Cc2ccc([N+](=O)[O-])cc2)CCN1[C@H](CO)c1ccccc1` is higher in inhibition: 1.7% for the first, 8.7% for the second.

Compared with `COc1ccc(/C(N)=N/OC(=O)c2cccc([N+](=O)[O-])c2C)cc1OC`, `COc1ccc(NC(=O)c2cc3ccccc3cc2OC)cc1` is lower in inhibition: -8.3% for the first, -18.7% for the second.

First: CC(=O)c1c(C)[nH]c(C(=O)OCC(=O)Nc2cc(Cl)ccc2[N+](=O)[O-])c1C
Second: CC(=O)c1c(C)[nH]c(C(=O)OCC(=O)Nc2ccc([N+](=O)[O-])cc2Cl)c1C
The inhibition of the first is lower: 5.7% for the first, 11% for the second.

Going from `O=C(CCc1n[nH]c(=O)[nH]c1=O)N/N=C/c1ccco1` to `Cc1cc(C)c(S(=O)(=O)N2CCCOC2CNC(=O)C(=O)NCc2ccco2)c(C)c1` (stereo not given), the inhibition rises from 11.3% to 15%.

Compared with `COc1ccc(NC(=O)c2ccc3c(c2)C(=O)N(Cc2cccnc2)C3=O)c(OC)c1`, `COc1cc(NC(=O)c2cc3ccccc3cc2OC)ccc1NC(=O)c1cccs1` is higher in inhibition: -3.5% for the first, 45.8% for the second.

Compared with `C#Cc1ccc([C@@H]2C=C(C(=O)Nc3ccccc3)O[C@H](OCC)[C@H]2CCCO)cc1`, `CCC(=O)N1CCN(c2ccc(NC(=S)NC(=O)COc3ccccc3)cc2)CC1` is lower in inhibition: 11.4% for the first, 8.2% for the second.

First: CCCCc1c(C)c(C#N)c2nc3ccccc3n2c1NCCN(C)C
Second: CCCCc1c(C)c(C#N)c2nc3ccccc3n2c1Cl
The inhibition of the first is higher: -20.8% for the first, -34.2% for the second.

First: CC(C)(C(N)=O)N1CCN(c2ncc(C(F)(F)F)cc2Cl)CC1
Second: CCC(=O)N1CCN(c2nc(C)nc3sc(C)c(C)c23)CC1
The inhibition of the first is higher: 9.3% for the first, 8.8% for the second.

Going from `Cc1nc(SCC(=O)N2CCCCC2)c2c(C)c(C)sc2n1` to `Cc1nc(N2CCN(C(=O)CCC(=O)O)CC2)c2c(C)c(C)sc2n1`, the inhibition falls from 22.8% to 13.1%.

Going from `CCn1c(SCC(=O)N2CCc3ccccc3C2)nc2sc(C)c(C)c2c1=O` to `Cc1ccccc1NC(=O)C(C)Sc1nnc(-c2ccncc2)n1CC1CCCO1` (stereo not given), the inhibition falls from 17.7% to -16.6%.

First: N#Cc1cc(-c2ccccc2)nc(Oc2ccccc2)n1
Second: CC1C(=O)N(Cc2ccccc2)c2ccccc2N1C(=O)c1ccccc1 (stereo not given)
The inhibition of the first is lower: 10.8% for the first, 13.9% for the second.

Compared with `O=C(NNC(=O)c1ccc[nH]1)Nc1cc(Cl)cc(Cl)c1`, `O=C(NNc1ccc(F)cc1)c1c(F)cccc1Cl` is lower in inhibition: 2.1% for the first, -2.7% for the second.

First: O=C(COc1ccc2c3c(c(=O)oc2c1)CCCC3)N[C@@H](Cc1ccccc1)C(=O)O
Second: COc1ccc(-n2c(C)cc(C(=O)COC(=O)c3cc(NC(=O)c4cccs4)c(OC)c(OC)c3)c2C)cc1
The inhibition of the first is lower: 9.1% for the first, 12.4% for the second.

Going from `CC(C)(C)C1=CC(=O)C(N2CCOCC2)=CC1=O` to `CC1=C(C)C(=O)C(N2CCOCC2)=CC1=O`, the inhibition falls from 14.9% to 12.8%.

First: CC(=O)N1CCN(c2ccc(NC(=O)c3ccc(C(C)(C)C)cc3)cc2)CC1
Second: COc1cc(NC(=O)c2cccs2)c(C(=O)OCC(=O)c2cc(C)n(-c3ccc(F)cc3)c2C)cc1OC
The inhibition of the first is lower: 3.5% for the first, 9.1% for the second.

Compared with `CCOc1ccccc1-c1cc(C(=O)N/N=C/c2ccc(O)c(OC)c2)c2ccccc2n1`, `COc1ccc(/C=N/Nc2nnc(-c3ncc[nH]3)c3ccccc23)cc1` is lower in inhibition: -16.4% for the first, -81.3% for the second.

First: CC(=O)Nc1nc(C)c(C(C)=O)s1
Second: CC(=O)c1sc(NC(=O)C(C)C)nc1C
The inhibition of the first is lower: -12.2% for the first, 8.3% for the second.

First: CCOc1ccc(N=C2NC(=O)S/C2=C\c2ccc(Cl)cc2)cc1
Second: Clc1ccc(/C=N/Nc2nnc(-c3ncc[nH]3)c3ccccc23)cc1
The inhibition of the first is higher: -11% for the first, -40.1% for the second.

Going from `CCOCCCNCc1cc(Br)ccc1OCc1ccccc1` to `COc1ccc(Cl)cc1NC(=S)Nc1ccccc1C`, the inhibition falls from 19% to 0.6%.

Compared with `COc1cccc(CN2C(=O)C(C)N(C(=O)c3c(F)cccc3F)c3ccccc32)c1` (stereo not given), `Cc1csc2c(=O)sc(NC(=O)c3cccs3)nc12` is lower in inhibition: 45.6% for the first, 25.6% for the second.

With `CC(=O)c1c(C)[nH]c(C(=O)OCC(=O)Nc2ccc(Cl)cc2[N+](=O)[O-])c1C` the inhibition was 51% (active).
With `COc1cc2ccccc2cc1C(=O)Nc1ccc(NC(=O)c2cccs2)cc1` the inhibition was 60.7% (active).
With `CC(=O)N1CCN(c2ccc(NC(=S)NC(=O)COc3ccc(C(C)(C)C)cc3)cc2)CC1` the inhibition was 68.1% (active).
For `CC(=O)c1sc(NC(=O)C2(F)C(F)(F)C(F)(F)C(F)(F)C(F)(F)C2(F)F)nc1C`, the inhibition was 55.2% (active).
For `COc1cccc(CN2C(=O)C(C)N(C(=O)c3ccccc3)c3ccccc32)c1` (stereo not given), the inhibition was 51% (active).
In the case of `Oc1ccc2ccccc2c1/C=N/Nc1nnc(-c2ncc[nH]2)c2ccccc12`, the inhibition is reported as 66.3% (active).
